# Assay outcomes as filed in PubChem BioAssay.
# TMEM16A inh = inhibitors of mouse TMEM16A calcium-activated chloride channel. Q8BHY3. HEK293 TMEM16A/YFP iodide influx fluorescence, ionomycin. AID 588511. normalized B-score (activity score, 25-100; higher = stronger inhibition) at 10 µM. 1.2% of 310,000 active;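 active = ratio plate-corrected score three or more library SD toward inhibition, starting fluorescence score within five deviations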;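 also: score derived from kinetic fluorescence span divided by baseline fluorescence per well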
# KCNK3 inh = human KCNK3 channel inhibition, primary screen; O14649; CHO-KCNK3 thallium flux, FluxOR fluorescence; stronger effect = lower value; B-score at 10 µM; 0.84% of 340,000 active; AID 602410;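 active = B-score under library mean minus 4 SD, starting fluorescence ratio at most library mean plus 5 SD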;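 also: more negative B-score means stronger inhibition of thallium flux through KCNK3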
# Kir21 block = Kir2.1 (mouse) channel inhibition; 0.85% of 310,000 active; P35561; B-score at 10 µM; AID 1672; HEK293-Kir2.1, FluxOR thallium flux fluorescence; stronger effect = lower value;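 active = fluorescence ratio B-score at or below minus 3 SD of library scores, with starting-brightness B-score within 2 SD, cut at about -4.2 in these data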;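 also: channel flux triggered by added potassium and thallium sulfate stimulus; B-score of peak minus minimum fluorescence over baseline after thallium stimulus; more negative B-score means stronger Kir2.1 block with less thallium influx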
# ANO1 activ = mouse TMEM16A channel activation, primary screen | Q8BHY3 | HEK293 TMEM16A/YFP-H148Q/I152L, iodide quench fluorescence; stronger effect = lower value | B-score at 10 µM | 0.3% of 340,000 active | AID 623877;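 active = fluorescence-ratio B-score plate-corrected deviation score at least 3 library SD below zero, with starting fluorescence score within 5 deviations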;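 also: channel opened by trigger with iodide after compound preincubation; score built on the fluorescence ratio of max minus min over baseline; more negative score means more quench and so TMEM16A activation or potentiation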
# KCNK9 block = blocks the human KCNK9 two-pore domain potassium channel | Q9NPC2 | HEK293 KCNK9, FluxOR thallium flux fluorescence; stronger effect = lower value | B-score at 10 µM | 1.2% of 310,000 active | AID 488922;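 active = ratio B-score over 3 SD below the library mean, with starting fluorescence within 5 SD of its mean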;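 also: negative B-score means less thallium flux so channel inhibition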
# TMEM16A reconf = TMEM16A (mouse) chloride channel inhibition, re-confirmation. inhibition, % at 10 µM. 39% of 2,300 active. shares compounds with TMEM16A inh. HEK293 TMEM16A/YFP-H148Q, iodide quench fluorescence; ionomycin added to raise cell calcium;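 active = mean duplicate percent inhibition, scaled so buffer wells are 0 and the reference blocker 100, over three buffer SD above buffer mean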
# HEK293 Ca mobil = counter-screen for TMEM16A inhibitors: effect on calcium mobilization; AID 652231; shares compounds with TMEM16A inh; calcium response (% of ionomycin), % at 10 µM; 2% of 2,300 active; TMEM16A/YFP HEK293, Fluo4 calcium mobilization;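 active = duplicate-averaged calcium signal over 20% of the ionomycin maximum, relative to buffer baseline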;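 also: each well's signal is peak minus trough fluorescence divided by its pre-addition baseline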
# YFP-HEK293 quench = counter-screen for TMEM16A inhibitors: effect in parental YFP-HEK293 cells; shares compounds with TMEM16A inh; iodide YFP quench, ionomycin; YFP ratio F(max-min)/F0 at 10 µM; 2,300 tested, under 10 active;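 active = yellow fluorescent protein signal ratio exceeding the buffer control mean by over 5 SD of those controls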;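 also: ratio is mean of duplicate wells from kinetic YFP trace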
# ClC-1 rat inh = rat ClC-1 inhibition, TMEM16A specificity screen; CHO ClC-1-YFP, iodide influx fluorescence quench; iodide control reads 0, buffer control 100; 2,300 tested, under 10 active; AID 652236; shares compounds with TMEM16A inh; ratio percent, % at 10 µM;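 active = duplicate-mean ratio percent above the mean of iodide-only control wells, which defines zero, plus 5 of their SD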;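 also: higher percent means stronger block of ClC-1 iodide influx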
# Numbers stand for hits; n = inactive; x = no result shown. An excerpt weighted towards active compounds, which were near 3.5% of everything screened.
SMILES,TMEM16A inh,KCNK3 inh,Kir21 block,ANO1 activ,KCNK9 block,TMEM16A reconf,HEK293 Ca mobil,YFP-HEK293 quench,ClC-1 rat inh
CCN(CC)CCNS(=O)(=O)c1ccc(C(=O)NN)cc1,n,n,n,n,n,x,x,x,x
CC(C)OC(=O)C(CC(=O)O)NCc1ccccc1 (stereo not drawn),n,n,n,n,n,n,n,n,n
COc1ccc(NC(=O)CCC(=O)c2cccs2)cc1Cl,n,n,n,n,n,x,x,x,x
COc1ccc(C(=O)Nc2ccc(C)c(S(=O)(=O)N3CCCCCC3)c2)cc1,100,n,n,n,n,n,n,n,n
CC(C)Oc1cc(C(=O)N2CCC(N3CCCCC3)CC2)ccc1Nc1nnc(Cl)c(Nc2ccccc2S(C)(=O)=O)n1,x,n,x,n,x,x,x,x,x
CC(NC(=O)C1CCN(S(=O)(=O)c2ccc(Br)s2)CC1)c1ccccc1 (stereo not drawn),n,n,n,n,n,x,x,x,x
CCc1ccc(C(=O)Nc2ccc(OC)c(S(=O)(=O)N3CCOCC3)c2)cc1,100,n,n,n,n,n,n,n,n
CC(=O)c1cccc(NC(=O)Nc2ccc3c(c2)N(C)C(=O)CS3)c1,25,n,n,n,n,34%,n,n,n
O=S(=O)(Nc1nc2ccccc2nc1OCC(F)(F)F)c1cccs1,25,n,n,n,n,n,n,n,n
CCN(CC)CCNC(=S)Nc1ccc2nc(N3CCN(C)CC3)cc(C)c2c1,n,n,n,n,n,x,x,x,x
CCOC(=O)c1c(C)nc2cc(C)cc(C)n12,n,n,n,n,n,x,x,x,x
Cc1ccc(C(=O)Nc2ccc(OCc3ccccc3)cc2)cc1[N+](=O)[O-],25,n,n,n,n,n,n,n,n
CCOc1ccc(S(=O)(=O)N2CCOCC2)cc1NC(=O)CN1C(=O)NC(C)(c2ccccc2)C1=O (stereo not drawn),n,n,n,n,n,x,x,x,x
O=C(NCc1nc2ccccc2[nH]1)C1=C[C@@H](c2ccc(C(F)(F)F)cc2)C[C@@H](OCc2ccc(CO)cc2)O1,n,n,n,n,n,x,x,x,x
CN(CC(=O)Nc1ccc(Cl)cc1)C(=O)c1cccc(S(=O)(=O)N2CCN(Cc3ccccc3)CC2)c1,25,n,n,n,n,n,n,n,n
CCN(CC)S(=O)(=O)c1ccc(N2CCN(CCOc3ccc(OC)cc3)CC2)nc1,n,n,n,n,n,x,x,x,x
N#Cc1c(N2CCN(C(=O)c3ccco3)CC2)nc(-c2ccccc2)c2c1CCCC2,100,n,n,n,n,24%,n,n,n
COc1cc(/C=N/NC(=O)c2nonc2C)ccc1O,n,n,n,n,n,n,n,n,n
Cc1ccc(SCCC(=O)NCC2CCCO2)cc1 (stereo not drawn),n,n,n,n,n,x,x,x,x
CCCc1nnc(NC(=O)C(CC)OC(=O)c2cc(C)nc3ccccc23)s1 (stereo not drawn),100,n,n,n,n,n,n,n,n
CC(C)N1C(=O)CSC1c1ccc(Br)cc1 (stereo not drawn),n,n,n,n,n,x,x,x,x
COc1ccc(NC(=S)N(CCCN2CCOCC2)C(C)c2cc3cccc(OC)c3o2)cc1 (stereo not drawn),n,n,n,n,n,x,x,x,x
CCOC(=O)CNC(=O)C(NC(=O)C1CCC(C)CC1)C(C)CC (stereo not drawn),25,n,n,n,n,n,n,n,n
OC(CNCc1ccccn1)c1ccccc1 (stereo not drawn),n,n,n,n,n,x,x,x,x
Cc1cc(/C=N/n2cnnc2)c(C)n1-c1ccc(OCc2ccc(F)cc2)cc1,100,n,n,n,n,n,n,n,n
SMILES,TMEM16A inh,KCNK3 inh,Kir21 block,ANO1 activ,KCNK9 block,TMEM16A reconf,HEK293 Ca mobil,YFP-HEK293 quench,ClC-1 rat inh
O=C1c2cc(O)cc(O)c2C(=O)c2c1cc(O)c([C@@H](CO)CCO)c2O,n,n,n,n,n,x,x,x,x
CCCn1c(N2CCC(Cc3ccccc3)CC2)nc2c1c(=O)[nH]c(=O)n2C,n,n,n,n,n,x,x,x,x
CCOP(=O)(c1ccc(N(C)C)cc1)C(O)c1ccccc1OC (stereo not drawn),100,n,n,n,n,n,n,n,n
COc1ccc(C)cc1NC(=O)NCCC1=CCCCC1,100,n,n,n,n,n,n,n,n
Cc1ccc(N(C)S(=O)(=O)c2cccc(C(=O)NCC(c3cccs3)N3CCOCC3)c2)cc1 (stereo not drawn),n,n,n,n,n,x,x,x,x
CCC(C)Sc1cc(-c2nc3ccc(C)cn3c2NCc2ccccc2)ccc1OC (stereo not drawn),n,n,n,n,n,x,x,x,x
CC(SC1CCCC1)C(=O)Nc1ccnn1C(C)C (stereo not drawn),n,n,n,n,n,n,n,n,n
O=C(CSc1nc2ccc(Cl)cc2[nH]1)NCc1ccco1,n,n,n,n,n,x,x,x,x
O=C(CSc1nnc(CNc2ccc(F)cc2)n1Cc1ccco1)N1CCCC1,25,n,n,n,n,n,n,n,n
O=C(CCC(=O)c1ccc(F)cc1)Nc1cccc(Br)c1,n,n,n,x,n,x,x,x,x
COc1ccc(N(CC(=O)NCCSCc2ccc(C)cc2)S(=O)(=O)c2ccccc2)cc1,25,n,n,n,n,n,n,n,n
Cc1c(C(C)(C)C)s/c(=N/S(=O)(=O)c2ccccc2)n1C,100,n,n,n,n,n,n,n,n
Cc1c(C(=O)N/N=C/c2ccccn2)nnn1-c1nonc1N,n,n,n,n,n,x,x,x,x
O=C(Nc1nc(-c2ccccc2)cs1)c1cccs1,25,n,n,n,n,22.0%,n,n,n
N#Cc1c(NC(=O)c2ccc([N+](=O)[O-])o2)sc2c1CCC2,100,n,n,n,n,41.0%,n,n,n
COCC1CCN(Cc2cn(-c3ccccc3F)nc2-c2cc(C)sc2C)CC1,n,n,n,n,n,x,x,x,x
COc1ccccc1C1(O)CCN(CC(=O)Nc2nc(-c3ccccc3)cs2)CC1,100,n,n,n,n,23%,n,n,n
O=C(NCc1ccco1)c1ccccc1NS(=O)(=O)c1ccc(Br)s1,100,n,n,n,n,n,n,n,n
COc1ccc(CCNC(=O)Cn2nnc(-c3cccc(OC)c3OC)n2)cc1OC,n,n,n,n,n,x,x,x,x
Clc1ccc(Cc2ccc(SCc3ccccc3)nn2)c(Cl)c1,25,n,n,n,n,n,n,n,n
CCN(CC)S(=O)(=O)c1cccc(NC(=O)CCNC(=O)NC23CC4CC(CC(C4)C2)C3)c1,n,n,n,n,n,x,x,x,x
